Counter-ions that a name gives are not always drawn.
Columns and labels:
Test in all cases: thermal shift delta Tm vs DMSO control; higher = stronger stabilization (binding)
Conditions in all cases: 12.5 µM; protein concentration 2 µM
LOC_OS01G01410-cb001 = tested on: LOC_OS01G01410-cb001
Procedure, shortened: (§1)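 Heating from 25°C to 95°C at 0.05°C/s, fluorescence was recorded for 19.5 μl wells of 2 μM E. coli-expressed, purified rice kinase domain in 100 mM potassium phosphate pH 7.5, 150 mM NaCl, 10% glycerol and 5 × SYPRO Orange with compound in DMSO. Boltzmann fits gave melting temperatures for this differential scanning fluorimetry assay. The shift reported is the mean of three replicates against the DMSO-only protein.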

LOC_OS01G02750-cb003 = tested on: LOC_OS01G02750-cb003
Procedure, shortened: as §1

LOC_OS01G10900-cb004 = tested on: LOC_OS01G10900-cb004
Procedure, shortened: as §1

LOC_OS01G13800-cb001 = tested on: LOC_OS01G13800-cb001
Procedure, shortened: as §1

LOC_OS01G14860-cb001 = tested on: LOC_OS01G14860-cb001
Procedure, shortened: as §1

LOC_OS01G21960-cb002 = tested on: LOC_OS01G21960-cb002
Procedure, shortened: as §1

LOC_OS01G39600-cb002 = tested on: LOC_OS01G39600-cb002
Procedure, shortened: as §1

LOC_OS01G48390-cb002 = tested on: LOC_OS01G48390-cb002
Procedure, shortened: as §1

LOC_OS01G51400-cb002 = tested on: LOC_OS01G51400-cb002
Procedure, shortened: as §1

LOC_OS01G52050-cb004 = tested on: T1, LOC_OS01G52050-cb004
T1 sequence (whole entry): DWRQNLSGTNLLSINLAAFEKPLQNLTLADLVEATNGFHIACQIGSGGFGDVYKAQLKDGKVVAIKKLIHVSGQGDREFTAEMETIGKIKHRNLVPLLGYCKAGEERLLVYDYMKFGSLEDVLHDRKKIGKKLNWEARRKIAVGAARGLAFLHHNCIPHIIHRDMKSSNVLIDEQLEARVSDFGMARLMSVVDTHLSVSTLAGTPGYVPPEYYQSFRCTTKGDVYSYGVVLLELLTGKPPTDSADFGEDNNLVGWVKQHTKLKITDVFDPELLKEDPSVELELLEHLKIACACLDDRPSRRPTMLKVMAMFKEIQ
Procedure, shortened: as §1
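Further: purified Escherichia coli-expressed rice kinase domain construct.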

| Compound | thermal shift delta Tm (LOC_OS01G01410-cb001) | thermal shift delta Tm (LOC_OS01G02750-cb003) | thermal shift delta Tm (LOC_OS01G10900-cb004) | thermal shift delta Tm (LOC_OS01G13800-cb001) | thermal shift delta Tm (LOC_OS01G14860-cb001) | thermal shift delta Tm (LOC_OS01G21960-cb002) | thermal shift delta Tm (LOC_OS01G39600-cb002) | thermal shift delta Tm (LOC_OS01G48390-cb002) | thermal shift delta Tm (LOC_OS01G51400-cb002) | thermal shift delta Tm (LOC_OS01G52050-cb004) |
| --- | --- | --- | --- | --- | --- | --- | --- | --- | --- | --- |
| Cc1ccc(Nc2nccc(N(C)c3ccc4c(C)n(C)nc4c3)n2)cc1S(N)(=O)=O [Pazopanib] | 2.16 °C | 0.45 °C | 1.67 °C | -0.48 °C | 0.04 °C | 0.56 °C | 1.25 °C | 4.34 °C | 0.23 °C | 0.91 °C |
| Nc1nc2cc(-c3ccc4ncc(C(=O)N5CCOCC5)n4c3)ccc2o1 [Serabelisib (INK-1117,MLN-1117,TAK-117)] | 0.8 °C | 1.57 °C | 2.36 °C | 0.43 °C | 1.16 °C | 0.81 °C | 0.1 °C | 0.39 °C | 0.34 °C | 3.87 °C |
| O=C(Nc1nccs1)C(c1cc(F)ccc1O)N1Cc2ccccc2C1=O (stereo not given) | 0.29 °C | 0.35 °C | 0.25 °C | -0.01 °C | 0.4 °C | 0.48 °C | -0.23 °C | -0.1 °C | -0.02 °C | -0.31 °C |
| OCCn1cc(-c2ccc3c(c2)CC/C3=N\O)c(-c2ccncc2)n1 | 0.98 °C | -2.29 °C | 0.31 °C | 0.39 °C | 0.01 °C | 0.47 °C | 0.93 °C | 0.73 °C | 0.39 °C | -0.04 °C |
| NC(=O)Nc1cc(-c2cccc(F)c2)sc1C(=O)N[C@H]1CCCNC1 | 0.37 °C | 5.35 °C | 0.3 °C | 0.24 °C | 0.9 °C | 3.38 °C | 0.2 °C | 0.65 °C | 0.08 °C | 11.6 °C |
| Cc1cc(CS(=O)(=O)c2ccccc2)cc(OCc2ccc(CN3CCC[C@@H]3CO)cc2)c1 | 0.31 °C | 1.37 °C | 0.19 °C | -0.27 °C | -0.13 °C | 0.3 °C | -13.5 °C | 0.65 °C | 0.36 °C | -0.24 °C |
| N[C@@H]1CCCN(c2c(/C=C3\SC(=O)NC3=O)cccc2-c2ccccc2)C1 | 0.41 °C | 0.59 °C | 0.27 °C | -0.81 °C | 0.66 °C | 0.65 °C | 0.1 °C | 0.27 °C | 0 °C | -0.01 °C |
| Cc1cccc(CC(=O)N2CCc3c2ccc(-c2cn(C)c4ncnc(N)c24)c3F)n1 | 1.17 °C | 6.31 °C | 2.32 °C | -0.12 °C | 0.28 °C | 0.3 °C | 0.17 °C | -0.13 °C | 0.48 °C | 1.35 °C |
| O=c1cc(N2CCOCC2)oc2c(-c3ccccc3)cccc12 | 1.06 °C | -0.94 °C | 3.69 °C | 0.14 °C | 0.93 °C | 0.79 °C | 0.29 °C | 1.24 °C | 0.33 °C | 0.42 °C |
| Cc1cc(Nc2cc(N3CCN(C)CC3)nc(Sc3ccc(NC(=O)C4CC4)cc3)n2)n[nH]1 [Tozasertib (VX-680, MK-0457)] | 6.12 °C | 6.08 °C | 2.83 °C | 0.07 °C | 1.86 °C | 1.49 °C | 10.2 °C | 3.05 °C | 0.88 °C | 1.66 °C |
| CCN(CC)CCCCNc1ncc2cc(-c3cc(OC)cc(OC)c3)c(NC(=O)NC(C)(C)C)nc2n1 | 0.27 °C | 1.32 °C | 0.9 °C | 0.29 °C | 0.28 °C | 0.43 °C | -0.12 °C | 1.3 °C | 0.23 °C | 0.11 °C |
| Cn1c2ccccc2c2c3c(c4c5ccccc5n(CCC#N)c4c21)CNC3=O | 2.6 °C | 2.74 °C | 0.09 °C | 1.15 °C | 4.78 °C | 2.78 °C | 3.54 °C | 1.96 °C | 0.8 °C | 3.9 °C |
| N#C/C(=C\c1ccc(O)c(O)c1)C(=O)NCc1ccccc1 [AG-490 (Tyrphostin B42)] | 2.63 °C | 17.9 °C | 0.93 °C | 1.74 °C | 1.27 °C | 1.78 °C | -0.2 °C | 1.08 °C | 0.47 °C | 0.46 °C |
| COc1cc(N2CCC(N3CCN(C)CC3)CC2)ccc1Nc1ncnc(Nc2ccccc2S(=O)(=O)C(C)C)n1 | 0.27 °C | 1.86 °C | 0.08 °C | -0.11 °C | 0.33 °C | 0.28 °C | 0.25 °C | 0.94 °C | 0.37 °C | 0.61 °C |
| Cn1cnc(N)c2ncnc1-2 [3-Methyladenine (3-MA)] | 0.6 °C | 5.26 °C | 0.17 °C | -0.02 °C | -0.3 °C | 0.32 °C | 0.46 °C | 1.12 °C | 0.76 °C | 0.09 °C |
| CC(C)CC(NC(=O)C(Cc1ccccc1)NC(=O)C(CCC(N)=O)NC(=O)C(Cc1ccc(O)cc1)NC(=O)C(C)NC(=O)CNC(=O)C(CCCCN)NC(=O)C(Cc1c[nH]c2ccccc12)NC(=O)C(NC(=O)C(Cc1c[nH]c2ccccc12)NC(=O)C(CCCCN)NC(=O)CNC(=O)C(CC(N)=O)NC(=O)C(CCC(=O)O)NC(=O)C(Cc1c[nH]c2ccccc12)NC(=O)C(NC(=O)C(Cc1c[nH]c2ccccc12)NC(=O)C(CO)NC(=O)CNC(=O)C1CCCN1C(=O)C(Cc1c[nH]c2ccccc12)NC(=O)C(CCC(N)=O)NC(=O)C(Cc1ccccc1)NC(=O)CNC(=O)C(N)Cc1c[nH]cn1)C(C)O)C(C)O)C(=O)NC(CCCCN)C(=O)NCC(=O)NCC(=O)NCC(=O)NCC(=O)NC(CO)C(=O)NC(CCCNC(=N)N)C(=O)NC(CCCNC(=N)N)C(=O)NC(CCCNC(=N)N)C(=O)NC(CCCNC(=N)N)C(=O)NC(CCCNC(=N)N)C(=O)NC(CCCNC(=N)N)C(=O)NC(CCCNC(=N)N)C(=O)NC(CCCNC(=N)N)C(=O)NC(CCCNC(=N)N)C(=O)O (stereo not given) | 0.36 °C | -0.66 °C | 1.09 °C | 1.22 °C | 0.08 °C | 1.26 °C | 2 °C | 1.2 °C | -0.25 °C | 1.43 °C |
| Nc1ncccc1-c1nc2ccc(-c3ccccc3)nc2n1-c1ccc(C2(N)CCC2)cc1 [Miransertib (ARQ 092) HCl] | 0.37 °C | 2.32 °C | 0.6 °C | -0.45 °C | 0.59 °C | 0.09 °C | 0.14 °C | 0.09 °C | 0.08 °C | 0.78 °C |
| CO[C@@H](C(=O)N1Cc2[nH]nc(NC(=O)c3ccc(N4CCN(C)CC4)cc3)c2C1)c1ccccc1 | 3 °C | 1.69 °C | 6.13 °C | -0.31 °C | 0.54 °C | 0.38 °C | 1.14 °C | 3.55 °C | 0.01 °C | 0.36 °C |
| O=c1cc(N2CCOCC2)oc2c(-c3cccc4c3sc3ccccc34)cccc12 | -0.61 °C | -1.71 °C | 3.77 °C | -1.29 °C | 0.08 °C | -0.64 °C | -1.62 °C | -0.49 °C | -1.28 °C | -0.72 °C |
| O=c1ncn2nc(Sc3ccc(F)cc3F)ccc2c1-c1c(Cl)cccc1Cl | 0.07 °C | 0.77 °C | 0.61 °C | 0.23 °C | 0.42 °C | 0.49 °C | -0.38 °C | 0.32 °C | 0.15 °C | 0.02 °C |
| CN(C)Cc1cccc(N=C(c2ccccc2)c2c(O)[nH]c3cc(C(=O)N(C)C)ccc23)c1 | -0.17 °C | 0.75 °C | 0.14 °C | 0.49 °C | 0.13 °C | 0.52 °C | 1.05 °C | 1.46 °C | 0.16 °C | 0.77 °C |
